Results published in PubChem BioAssay (NCATS).
The source made the active and inactive calls. A call without a number means that no potency is given here. Calls come from the whole dose curve; as a rule, active = well fitted inhibition curve with a large enough effect; inconclusive = small, poorly fitted or top-dose-only effect; inactive = no such curve, though single readings can be large or run the other way.

Molecular target: Single-stranded DNA cytosine deaminase (Homo sapiens) (UniProt Q9GZX7)
Test: Validation qHTS assay for inhibitors of Activation Induced Cytidine Deaminase (AID): AID signal (AID 1347429)
Details: Recombinant AID, FRET ssDNA deamination with UDG, fluorescence; series mostly up to 115 µM
Outline: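 AID and UDG were combined and compounds added at final up to 114 uM, then DJC20/DJC23 FRET substrate was added for 4 hr at room temperature. NaOH was then added for 30 min before fluorescence was read at 540/590 nm.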

Single-stranded DNA cytosine deaminase (Homo sapiens), sequence (Q9GZX7 whole entry, looked up): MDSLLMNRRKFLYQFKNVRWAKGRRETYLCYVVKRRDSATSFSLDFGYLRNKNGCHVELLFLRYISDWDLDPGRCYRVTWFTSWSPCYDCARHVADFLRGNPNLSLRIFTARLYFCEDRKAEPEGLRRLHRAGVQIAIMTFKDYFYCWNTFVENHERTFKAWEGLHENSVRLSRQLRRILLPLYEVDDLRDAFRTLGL

SMILES | Potency
Oc1ccc(Cn2cc[nH]c2=S)cc1 | inactive
NOCC(=O)O | inactive
NC1(C(=O)O)CCCCC1 | inactive
Cc1ccccc1/C=C/C1=NCCN1 | inactive
COc1ccc(-c2cc3ncc(C)n3c(Nc3ncccc3C(N)=O)n2)cc1OC | inactive
O=c1cc(O)cc(/C=C/c2ccc(O)c(O)c2)o1 | inactive
CCN(CC)CCCCCCCCOC(=O)c1cc(OC)c(OC)c(OC)c1 | inactive
CC(=O)NCCc1c[nH]c2ccc(O)cc12 | inactive
C[C@H]1CC2C3CCC4=CC(=O)C=C[C@]4(C)[C@@]3(Cl)[C@@H](O)C[C@]2(C)[C@@]1(O)C(=O)CO (stereo partly drawn) | inactive
CC(C)[C@@H]1CC[C@@H](C)C[C@@H]1P(=O)(c1ccccc1)c1ccccc1 | inactive
CN(C)C(=O)/N=N/C(=O)N(C)C | inactive
NC(N)=NC(N)=Nc1cccc(Cl)c1 | inactive
c1ccc(CN2CCC3(CCCc4ccccc43)CC2)cc1 | inactive
O=C(O)c1cc2cc(F)ccc2[nH]1 | inactive
C=CCN1CCc2c(cc(O)c(O)c2Cl)C(c2ccccc2)C1 (stereo not drawn) | inactive
CCCn1c(=O)c2[nH]c(C3CCCC3)nc2n(CCC)c1=O | inactive
Cn1c(=O)c2[nH]c(C3CCCC3)nc2n(C)c1=O | inactive
NC(=O)CNCCC(c1ccccc1)c1ccccc1 | inactive
NCCC1CCCC(CCN)N1 (stereo not drawn) | inactive

SMILES | Potency
CNC(=O)c1cc2c(cn1)[nH]c1ccccc12 | inactive
Nc1ccc2c3c(cccc13)C(=O)NC2=O | inactive
c1ccc2c(c1)CC(N1CCN(c3cccc4c3OCCO4)CC1)C2 | inactive
O=c1ccc2c(OCCCCc3ccccc3)c3ccoc3cc2o1 | inactive
Cn1c(=O)[nH]c2ncn(C)c2c1=O | inactive
Nc1nc2ccc(Cl)cc2c2nc(-c3ccco3)nn12 | inactive
N#Cc1cc([N+](=O)[O-])c2sc(C(N)=O)[n+]([O-])c2c1 | inactive
COC(=O)[C@H](NC(=O)c1cc(-c2ccccc2)nc2ccccc12)c1ccccc1 | inactive
Cn1cc(C(=O)OCC2CCN(CCNS(C)(=O)=O)CC2)c2ccccc21 | inactive
N#C/C(=C\c1ccc(O)c(O)c1)C(=O)NCCc1ccccc1 | inactive
COc1cc(/C=C(\C#N)C(=O)c2ccc(O)c(O)c2)cc(I)c1O | inactive
O=c1cc(-c2ccccc2F)[nH]c2cc3c(cc12)OCO3 | inactive
CCCN(CCc1ccccc1)C1CCc2c(O)cccc2C1 (stereo not drawn) | inactive
CN(C)CCC(c1ccc(Br)cc1)c1ccccn1 (stereo not drawn) | inactive
CCCCCCC(=O)OC1CC(C)(C)NC(C)(C)C1 | inactive
c1ccc(C(NCc2cccnc2)(c2ccccc2)c2ccccc2)cc1 | inactive
CN1C2CCC1CC(OC(c1ccccc1)c1ccccc1)C2 (stereo not drawn) | inactive
CN1CCCC1CCOC(C)(c1ccccc1)c1ccc(Cl)cc1 (stereo not drawn) | inactive
S=C(S)N1CCCC1 | inactive
